Source: the supplement of paper PMC3334620
Whole data set: some 33,000 sequences, median “E-score (-0.5 to 0.5)” near -0.04, cut for the highest 2% near 0.36. Many of the other results were omitted from the sample, so the highest values are more common in it than they were.

Each sequence was assayed against T1, Hmlalpha2 (UniProt P0CY09) (assay: PBM E-score (8-mer binding enrichment) (E-score (-0.5 to 0.5)); higher = stronger / more preferred TF binding). Conditions: protein concentration: 200 nM; construct: GST-full length.
T1 sequence: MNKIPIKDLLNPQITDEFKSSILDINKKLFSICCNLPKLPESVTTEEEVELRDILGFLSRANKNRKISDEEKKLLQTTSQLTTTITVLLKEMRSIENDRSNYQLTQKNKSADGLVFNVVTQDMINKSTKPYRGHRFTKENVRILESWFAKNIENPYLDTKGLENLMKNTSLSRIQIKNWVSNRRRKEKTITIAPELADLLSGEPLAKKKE
Experimental: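 Universal 'all 10-mer' protein binding microarrays (Agilent AMADID 015681) probed with GST-tagged S. cerevisiae TFs (full-length or DBD) made by in vitro transcription/translation (PURExpress), about 100-200 nM. Bound TF was detected with fluorescent anti-GST. Each ungapped 8-mer (which stands for itself and its reverse complement) is scored by the PBM enrichment score (E-score), a modified Wilcoxon-Mann-Whitney statistic from -0.5 to +0.5, computed with the Universal PBM Analysis Suite. Scale: above 0.35 generally sequence-specific binding.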

Sequence | PBM E-score
ATCCTCCA | -0.166
TCACGACA | 0.116
ATTTGCGA | 0.0385
CTACATGC | 0.429
ACATACAG | 0.336
ACACGACG | 0.42
AATATTAT | 0.189
ATGTACGA | 0.281
TCAGGGCA | -0.0208
CTGTTTTC | 0.036
TCATTAGA | 0.0985
CTTTGGTC | -0.0966
AATCGGTC | -0.081
CCATGACC | -0.348
AACACGAG | 0.377
GAACATGA | 0.31
CATGTTTA | 0.437
CCACTACA | 0.212
GCCAAGAC | -0.161
ACTTACAA | 0.29
ACATTACT | 0.303
GCCGAGCC | -0.127
CTAATACA | 0.342
CTTACATC | 0.283
TTACCCAA | 0.02
CTTTGTAA | 0.414

Sequence | PBM E-score
ATGTTATC | 0.401
ACACGTGA | 0.318
ATGTCATG | 0.388
CATACACC | -0.076
CGTTGTAA | 0.368
ACTCTCCT | -0.223
TGTATAAA | 0.342
ATGCACAC | 0.106
ACGTGTAA | 0.482
AATTACAG | 0.307
CGACGTTA | 0.231
CATTACAC | 0.474
CAGCTACC | -0.168
AGGAGTGG | -0.145
AATCGTGA | -0.00694
ATCGTGTG | 0.313
AGCTCTTC | -0.21
CGCTCTTA | 0.0692
AACAACAA | 0.306
AGGTGTTG | -0.053
CATGCGCC | -0.0099
CATTACGA | 0.214
AGGGGAGG | -0.299
TCGTGTCA | 0.395
CCCTGACG | -0.351
TAACACAA | 0.43

Sequence | PBM E-score
ACATGCAC | 0.36
GCTATTCA | 0.0214
ATCAAAAA | 0.0225
AGCCCTAA | 0.00565
AGGTAAAA | 0.16
CAGTGTGG | -0.13
GAGGGAAC | -0.165
ATCGCTCG | -0.128
ATGTACAA | 0.433
AAACATAT | 0.311
GCAAAACC | -0.272
AACAACAG | 0.108
AGCCCTGA | -0.0785
AACACTTC | 0.138
CACACACG | 0.279
ATTGTAAC | 0.221
GAGCGCCA | -0.25
CTATTAGA | -0.0387
CCTGAATC | -0.0621
TCGTTGCA | 0.0513
CGTGTCAA | 0.438
CTCGTGTA | 0.434
ATCACGGA | -0.189
TAATGTCA | 0.155
ATGTATTC | 0.443
GACGTGGA | -0.209

Sequence | PBM E-score
ACTACAAT | 0.137
ACGTGTTA | 0.45
ATACACTC | 0.185
ACTTACAC | 0.378
CTTTACCA | 0.0599
ACCAAAGG | -0.219
ACACGCCC | 0.371
ATGTAAAC | 0.483
CCGATGTA | 0.155
GTGTAATA | 0.456
CCATGACA | 0.0453
ACGTAACA | 0.385
GTACTACA | 0.369
AATCATGT | 0.409
ACGTAAAG | 0.372
CGAAGATA | -0.04
ATACTACA | 0.32
AGCTTAAA | -0.0456
GTGCTCAA | 0.197
AGTGTTTA | 0.299
AATGATAT | 0.0696
CCAACCTC | -0.128
AGCATTGA | -0.135
GTTGTAGA | 0.325
CCGCGTAA | 0.426
ACTACAGG | 0.133

Sequence | PBM E-score
CCACACAA | -0.0216
CTTAACAA | 0.307
AATCATGA | 0.0793
AAAGCACA | 0.123
CGGGCATC | -0.287
ATAATACG | 0.239
ACGTGTCA | 0.392
ACTGTTAA | 0.208
TACGTAAA | 0.41
ACTCGGGG | -0.134
AGTGTTAA | 0.374
CCTTAGAG | -0.462
AATACAAC | 0.315
ATGGTATA | 0.178
TATCCTAA | 0.00317
CGCCAGAG | -0.305
AACACGAT | 0.439
AGGTAAGC | -0.198
GGTACACA | 0.246
GTGTGTCA | 0.307
ACTACATG | 0.43
ACACGGGC | 0.325
CATGTACC | 0.287
CATAACAA | 0.323
ATACGTAG | 0.257
TGTTACAA | 0.31

Sequence | PBM E-score
ACAGAGAG | -0.0914
ATTATACA | 0.34
ACATGCGG | 0.289
ACAGAAAT | 0.107
CTTTCTGA | 0.0509
CAACATAC | 0.303
CTTTACGA | 0.185
CTTAAACA | 0.128
ACAAGCGA | 0.112
CTAACACC | 0.153
ACATACAA | 0.325
AGACACAA | 0.172
CCTGGACC | -0.0273
ATGTAGTC | 0.37
AACACCGA | 0.193
CCAACACG | 0.375
ACATGAGA | 0.406
AAAGCGAA | -0.132
AATGTATA | 0.315
ACAACTCA | 0.194
ACAACACG | 0.417
GTGCGTGA | 0.192
GGGTAATA | 0.193
ACTTTGCC | -0.0921
CCCGATAC | -0.0785
ATTCAACA | 0.352

Sequence | PBM E-score
TTCTTCAA | 0.0864
GGGTGTAA | 0.342
TACAACAA | 0.343
CACGTAAA | 0.405
CGCTAAAC | 0.0834
ATGTCAAT | 0.4
GACTCTGA | -0.12
CACGTTAA | 0.376
AGTGGATG | -0.0671
ACACGTAC | 0.347
CGAGGGTA | -0.233
CGTGTCGC | 0.214
TAGTCGCA | -0.085
ATTGCCAA | -0.206
GAATTAGC | -0.0766
TACTTACA | 0.379
AACATGAG | 0.379
AATTACGG | -0.0144
GGCGGTGA | -0.163
GCTATCAA | -0.0322
GATTTACC | 0.18
ATCTTCTA | -0.0325
AACTCTAA | 0.0318
CCGCAGTA | -0.0882
GGATCCTA | -0.154
ACCCTTAA | -0.0263

Sequence | PBM E-score
CCGCGGCC | -0.192
ATGTTACG | 0.351
CTTACACC | 0.0787
CCGGCTGC | 0.0149
CCAGGACG | 0.0263
GCTGCAGC | -0.305
ACTGCTCA | 0.0532
TACACGTA | 0.428
ATGTTGTA | 0.406
CGGAGCTA | -0.0643
CTTGAATC | -0.0387
ACACGGGT | 0.391
CAAAGGAG | -0.0938
GTAGCGGA | -0.0459
TAAGCGAA | 0.122
CCGCTCCC | -0.362
AACCATGC | -0.0458
CTTGTAAA | 0.452
GAATAACA | 0.39
GCATGACC | -0.191
ATATCGGA | -0.0245
ATTGTAAG | 0.0623
CTACATAC | 0.327
ATGTAATC | 0.478
GCGCATGA | -0.252
CTTGTTCC | -0.0361

Sequence | PBM E-score
AACACAGC | 0.379
ATTAACCA | 0.0177
AGATGTTC | 0.0875
AAACATGA | 0.388
AGTAAAAA | 0.196
TCACATCA | 0.00787
TGGATCCA | -0.063
AGCACGCT | 0.00597
CAACATAA | 0.359
CGAATACA | 0.39
GACATGAC | 0.29
CCCCCGTA | -0.247
CGACTTTA | 0.134
TGTAGGAA | 0.226
GTTCTGAA | 0.213
TCTTACAA | 0.229
TTTCAAAA | 0.17
TACATGAA | 0.45
CATCAACC | 0.0266
TATTAAAA | 0.24
AAGAAGAT | -0.0289
